Data published in article PMC7862700, “An all-to-all approach to the identification of sequence-specific readers for epigenetic DNA modifications on cytosine”.

Columns and labels:
Assay in all cases: DAPPL (digital affinity profiling via proximity ligation, sequencing); 10 mM Tris-HCl pH 7.5, 50 mM NaCl, 1 mM DTT, 4% glycerol, room temperature, 30 min; GST-TFs on glutathione beads, 16-mer random dsDNA library, 0.1% formaldehyde crosslink after washing; high values mean tight binding
Conditions in all cases: protein: recombinant; tags: N-terminal GST; dsDNA, one strand shown
ERF = target: T1, ERF (Homo sapiens, UniProt P50548 1-548)
T1 sequence: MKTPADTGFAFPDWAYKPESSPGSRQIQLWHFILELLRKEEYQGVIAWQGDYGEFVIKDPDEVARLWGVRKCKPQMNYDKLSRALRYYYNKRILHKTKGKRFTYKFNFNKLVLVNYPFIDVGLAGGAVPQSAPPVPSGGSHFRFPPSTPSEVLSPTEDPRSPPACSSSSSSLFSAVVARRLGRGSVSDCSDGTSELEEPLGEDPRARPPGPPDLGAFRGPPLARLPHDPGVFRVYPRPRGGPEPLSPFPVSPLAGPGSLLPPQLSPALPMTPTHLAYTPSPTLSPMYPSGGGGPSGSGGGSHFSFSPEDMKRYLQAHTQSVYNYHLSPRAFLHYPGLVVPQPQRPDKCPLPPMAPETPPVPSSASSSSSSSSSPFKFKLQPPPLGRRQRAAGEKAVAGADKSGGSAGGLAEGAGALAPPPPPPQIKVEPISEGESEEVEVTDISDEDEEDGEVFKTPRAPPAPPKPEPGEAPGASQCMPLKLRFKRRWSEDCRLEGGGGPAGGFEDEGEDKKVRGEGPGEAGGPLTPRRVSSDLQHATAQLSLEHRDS
Method in brief: (§1)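 Human transcription factors fused to GST were expressed in yeast, captured on glutathione beads, given DNA barcodes and pooled with a GST-only negative control. Pools were incubated with 200 nmole of a 16-mer random double-stranded DNA library in Tris/NaCl/DTT/glycerol buffer at room temperature for 30 min. They were then washed, crosslinked with 0.1% formaldehyde, proximity-ligated (BsaI/T4 ligase, 1 h, 37 °C), PCR-amplified and sequenced on an Illumina NextSeq500. Binding signal is each 6-mer's read frequency for a factor divided by its frequency for the GST control.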

ETV3L = target: T2, ETV3L (Homo sapiens, UniProt Q6ZN32 1-361)
T2 sequence: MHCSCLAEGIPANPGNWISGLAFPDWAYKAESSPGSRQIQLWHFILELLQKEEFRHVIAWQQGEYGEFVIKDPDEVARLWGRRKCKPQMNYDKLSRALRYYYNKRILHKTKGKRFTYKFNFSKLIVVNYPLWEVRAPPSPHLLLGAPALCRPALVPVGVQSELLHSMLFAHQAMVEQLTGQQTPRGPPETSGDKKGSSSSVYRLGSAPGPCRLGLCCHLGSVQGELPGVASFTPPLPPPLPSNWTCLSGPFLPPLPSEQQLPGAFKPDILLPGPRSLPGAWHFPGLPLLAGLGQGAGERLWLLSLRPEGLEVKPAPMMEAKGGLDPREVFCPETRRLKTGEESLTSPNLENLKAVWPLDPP
Method in brief: as §1

ETS2 = target: T3, ETS2 (Homo sapiens, UniProt P15036 1-469)
T3 sequence: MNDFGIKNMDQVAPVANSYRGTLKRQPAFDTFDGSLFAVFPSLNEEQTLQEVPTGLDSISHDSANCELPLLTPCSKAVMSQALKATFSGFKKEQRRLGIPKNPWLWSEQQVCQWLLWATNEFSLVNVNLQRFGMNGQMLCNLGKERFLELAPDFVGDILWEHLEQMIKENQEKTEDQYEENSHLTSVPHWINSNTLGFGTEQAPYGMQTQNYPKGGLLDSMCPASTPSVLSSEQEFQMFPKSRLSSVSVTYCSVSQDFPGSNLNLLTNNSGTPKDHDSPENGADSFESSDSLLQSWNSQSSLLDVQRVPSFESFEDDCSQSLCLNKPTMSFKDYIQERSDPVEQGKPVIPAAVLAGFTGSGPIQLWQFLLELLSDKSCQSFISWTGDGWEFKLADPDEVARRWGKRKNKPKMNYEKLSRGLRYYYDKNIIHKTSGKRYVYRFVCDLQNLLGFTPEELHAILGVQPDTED
Method in brief: as §1

SPDEF = target: T4, SPDEF (Homo sapiens, UniProt O95238 1-335)
T4 sequence: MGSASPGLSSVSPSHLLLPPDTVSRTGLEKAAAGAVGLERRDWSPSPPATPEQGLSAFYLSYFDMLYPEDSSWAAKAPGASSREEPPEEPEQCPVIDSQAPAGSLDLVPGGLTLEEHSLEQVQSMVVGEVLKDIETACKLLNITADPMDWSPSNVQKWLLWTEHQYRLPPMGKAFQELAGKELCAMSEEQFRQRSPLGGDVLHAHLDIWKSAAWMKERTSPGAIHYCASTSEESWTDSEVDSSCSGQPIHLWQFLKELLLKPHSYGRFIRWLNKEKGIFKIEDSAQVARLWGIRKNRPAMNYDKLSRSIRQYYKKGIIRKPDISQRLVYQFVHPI
Method in brief: as §1

ETV7 = target: T5, ETV7 (Homo sapiens, UniProt Q9Y603 1-341)
T5 sequence: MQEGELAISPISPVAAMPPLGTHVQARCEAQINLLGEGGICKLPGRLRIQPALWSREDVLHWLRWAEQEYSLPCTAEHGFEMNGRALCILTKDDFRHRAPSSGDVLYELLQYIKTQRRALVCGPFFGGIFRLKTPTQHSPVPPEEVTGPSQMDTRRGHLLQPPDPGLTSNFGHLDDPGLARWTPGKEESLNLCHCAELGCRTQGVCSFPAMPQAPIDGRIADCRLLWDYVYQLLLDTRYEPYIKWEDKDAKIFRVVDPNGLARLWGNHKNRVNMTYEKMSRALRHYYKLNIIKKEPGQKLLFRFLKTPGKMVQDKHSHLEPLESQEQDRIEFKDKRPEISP
Method in brief: as §1

ELF5 = target: T6, ELF5 (Homo sapiens, UniProt Q9UKW6-2 1-255)
T6 sequence: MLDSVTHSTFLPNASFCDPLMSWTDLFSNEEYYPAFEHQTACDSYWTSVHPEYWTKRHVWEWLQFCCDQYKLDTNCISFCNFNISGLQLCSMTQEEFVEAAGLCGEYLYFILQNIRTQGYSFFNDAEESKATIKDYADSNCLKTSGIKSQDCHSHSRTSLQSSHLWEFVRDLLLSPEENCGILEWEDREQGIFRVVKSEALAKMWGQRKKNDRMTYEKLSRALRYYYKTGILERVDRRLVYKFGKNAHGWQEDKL
Method in brief: as §1

ETV3 = target: T7, ETV3 (Homo sapiens, UniProt P41162-2 1-143)
T7 sequence: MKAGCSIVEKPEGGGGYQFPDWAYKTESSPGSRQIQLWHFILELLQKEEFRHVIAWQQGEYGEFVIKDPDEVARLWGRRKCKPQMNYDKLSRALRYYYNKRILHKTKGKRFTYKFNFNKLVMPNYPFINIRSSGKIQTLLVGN
Method in brief: as §1

ETV6 = ETV6 (Homo sapiens, UniProt P41212 1-452)
ETV6, sequence (P41212 whole entry): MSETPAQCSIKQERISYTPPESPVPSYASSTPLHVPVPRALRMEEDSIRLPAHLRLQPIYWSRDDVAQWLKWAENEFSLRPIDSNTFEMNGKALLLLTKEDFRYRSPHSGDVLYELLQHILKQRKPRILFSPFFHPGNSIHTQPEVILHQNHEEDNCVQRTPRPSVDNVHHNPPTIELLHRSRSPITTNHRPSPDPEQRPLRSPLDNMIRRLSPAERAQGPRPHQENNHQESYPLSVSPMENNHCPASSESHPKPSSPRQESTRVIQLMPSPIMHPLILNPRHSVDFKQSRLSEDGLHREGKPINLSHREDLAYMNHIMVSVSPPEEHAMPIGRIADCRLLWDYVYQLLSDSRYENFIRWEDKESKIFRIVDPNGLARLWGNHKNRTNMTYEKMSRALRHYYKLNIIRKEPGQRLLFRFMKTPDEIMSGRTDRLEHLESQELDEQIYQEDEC
Method in brief: as §1

Sequence	binding signal (ERF)	binding signal (ETV3L)	binding signal (ETS2)	binding signal (SPDEF)	binding signal (ETV7)	binding signal (ELF5)	binding signal (ETV3)	binding signal (ETV6)
CCCCAC	1.14 fold enrichment (6-mer frequency, TF over GST control)	1.28 fold enrichment (6-mer frequency, TF over GST control)	1.22 fold enrichment (6-mer frequency, TF over GST control)	1.2 fold enrichment (6-mer frequency, TF over GST control)	1.11 fold enrichment (6-mer frequency, TF over GST control)	1.19 fold enrichment (6-mer frequency, TF over GST control)	1.2 fold enrichment (6-mer frequency, TF over GST control)	1.1 fold enrichment (6-mer frequency, TF over GST control)
CGTACA	1.21 fold enrichment (6-mer frequency, TF over GST control)	1.17 fold enrichment (6-mer frequency, TF over GST control)	1.18 fold enrichment (6-mer frequency, TF over GST control)	1.2 fold enrichment (6-mer frequency, TF over GST control)	1.25 fold enrichment (6-mer frequency, TF over GST control)	1.17 fold enrichment (6-mer frequency, TF over GST control)	1.14 fold enrichment (6-mer frequency, TF over GST control)	1.2 fold enrichment (6-mer frequency, TF over GST control)
TGATGA	1.25 fold enrichment (6-mer frequency, TF over GST control)	1.4 fold enrichment (6-mer frequency, TF over GST control)	1.28 fold enrichment (6-mer frequency, TF over GST control)	1.19 fold enrichment (6-mer frequency, TF over GST control)	1.26 fold enrichment (6-mer frequency, TF over GST control)	1.21 fold enrichment (6-mer frequency, TF over GST control)	1.33 fold enrichment (6-mer frequency, TF over GST control)	1.34 fold enrichment (6-mer frequency, TF over GST control)
TGTGCC	1.01 fold enrichment (6-mer frequency, TF over GST control)	1.19 fold enrichment (6-mer frequency, TF over GST control)	1.07 fold enrichment (6-mer frequency, TF over GST control)	1.17 fold enrichment (6-mer frequency, TF over GST control)	1.04 fold enrichment (6-mer frequency, TF over GST control)	1.05 fold enrichment (6-mer frequency, TF over GST control)	1.13 fold enrichment (6-mer frequency, TF over GST control)	1.21 fold enrichment (6-mer frequency, TF over GST control)
GTGTTC	1.19 fold enrichment (6-mer frequency, TF over GST control)	1.14 fold enrichment (6-mer frequency, TF over GST control)	1.17 fold enrichment (6-mer frequency, TF over GST control)	1.34 fold enrichment (6-mer frequency, TF over GST control)	1.11 fold enrichment (6-mer frequency, TF over GST control)	1.34 fold enrichment (6-mer frequency, TF over GST control)	1.05 fold enrichment (6-mer frequency, TF over GST control)	1.09 fold enrichment (6-mer frequency, TF over GST control)
CCGCAA	1.19 fold enrichment (6-mer frequency, TF over GST control)	1.23 fold enrichment (6-mer frequency, TF over GST control)	1.47 fold enrichment (6-mer frequency, TF over GST control)	1.36 fold enrichment (6-mer frequency, TF over GST control)	1.32 fold enrichment (6-mer frequency, TF over GST control)	1.39 fold enrichment (6-mer frequency, TF over GST control)	1.3 fold enrichment (6-mer frequency, TF over GST control)	1.33 fold enrichment (6-mer frequency, TF over GST control)
AACGAC	1.14 fold enrichment (6-mer frequency, TF over GST control)	1.15 fold enrichment (6-mer frequency, TF over GST control)	1.19 fold enrichment (6-mer frequency, TF over GST control)	1.16 fold enrichment (6-mer frequency, TF over GST control)	1.07 fold enrichment (6-mer frequency, TF over GST control)	1.18 fold enrichment (6-mer frequency, TF over GST control)	1.11 fold enrichment (6-mer frequency, TF over GST control)	1.19 fold enrichment (6-mer frequency, TF over GST control)
CGCTCT	1.3 fold enrichment (6-mer frequency, TF over GST control)	1.37 fold enrichment (6-mer frequency, TF over GST control)	1.31 fold enrichment (6-mer frequency, TF over GST control)	1.25 fold enrichment (6-mer frequency, TF over GST control)	1.18 fold enrichment (6-mer frequency, TF over GST control)	1.24 fold enrichment (6-mer frequency, TF over GST control)	1.25 fold enrichment (6-mer frequency, TF over GST control)	1.26 fold enrichment (6-mer frequency, TF over GST control)
CCCGGC	1.06 fold enrichment (6-mer frequency, TF over GST control)	1.19 fold enrichment (6-mer frequency, TF over GST control)	1.16 fold enrichment (6-mer frequency, TF over GST control)	1.28 fold enrichment (6-mer frequency, TF over GST control)	1.13 fold enrichment (6-mer frequency, TF over GST control)	1.14 fold enrichment (6-mer frequency, TF over GST control)	1.27 fold enrichment (6-mer frequency, TF over GST control)	1.22 fold enrichment (6-mer frequency, TF over GST control)
AACTTG	1.18 fold enrichment (6-mer frequency, TF over GST control)	1.17 fold enrichment (6-mer frequency, TF over GST control)	1.18 fold enrichment (6-mer frequency, TF over GST control)	1.14 fold enrichment (6-mer frequency, TF over GST control)	1.08 fold enrichment (6-mer frequency, TF over GST control)	1.06 fold enrichment (6-mer frequency, TF over GST control)	1.28 fold enrichment (6-mer frequency, TF over GST control)	1.09 fold enrichment (6-mer frequency, TF over GST control)
ATATGG	1.16 fold enrichment (6-mer frequency, TF over GST control)	1.3 fold enrichment (6-mer frequency, TF over GST control)	1.32 fold enrichment (6-mer frequency, TF over GST control)	1.3 fold enrichment (6-mer frequency, TF over GST control)	1.34 fold enrichment (6-mer frequency, TF over GST control)	1.27 fold enrichment (6-mer frequency, TF over GST control)	1.35 fold enrichment (6-mer frequency, TF over GST control)	1.34 fold enrichment (6-mer frequency, TF over GST control)
AAGTAG	1.22 fold enrichment (6-mer frequency, TF over GST control)	1.16 fold enrichment (6-mer frequency, TF over GST control)	1.31 fold enrichment (6-mer frequency, TF over GST control)	1.07 fold enrichment (6-mer frequency, TF over GST control)	1.23 fold enrichment (6-mer frequency, TF over GST control)	1.28 fold enrichment (6-mer frequency, TF over GST control)	1.26 fold enrichment (6-mer frequency, TF over GST control)	1.28 fold enrichment (6-mer frequency, TF over GST control)
TTGATC	1.23 fold enrichment (6-mer frequency, TF over GST control)	1.2 fold enrichment (6-mer frequency, TF over GST control)	1.1 fold enrichment (6-mer frequency, TF over GST control)	1.24 fold enrichment (6-mer frequency, TF over GST control)	1.08 fold enrichment (6-mer frequency, TF over GST control)	1.21 fold enrichment (6-mer frequency, TF over GST control)	1.26 fold enrichment (6-mer frequency, TF over GST control)	1.09 fold enrichment (6-mer frequency, TF over GST control)
AATTTT	1.36 fold enrichment (6-mer frequency, TF over GST control)	1.3 fold enrichment (6-mer frequency, TF over GST control)	1.23 fold enrichment (6-mer frequency, TF over GST control)	1.22 fold enrichment (6-mer frequency, TF over GST control)	1.14 fold enrichment (6-mer frequency, TF over GST control)	1.23 fold enrichment (6-mer frequency, TF over GST control)	1.2 fold enrichment (6-mer frequency, TF over GST control)	1.13 fold enrichment (6-mer frequency, TF over GST control)
GTTCAC	1.29 fold enrichment (6-mer frequency, TF over GST control)	1.25 fold enrichment (6-mer frequency, TF over GST control)	1.28 fold enrichment (6-mer frequency, TF over GST control)	1.23 fold enrichment (6-mer frequency, TF over GST control)	1.29 fold enrichment (6-mer frequency, TF over GST control)	1.13 fold enrichment (6-mer frequency, TF over GST control)	1.19 fold enrichment (6-mer frequency, TF over GST control)	1.2 fold enrichment (6-mer frequency, TF over GST control)
